# Experimental data published in PubChem BioAssay AID651998 (The Scripps Research Institute Molecular Screening Center, 2013).
# Target: Acyl-protein thioesterase 1 (Homo sapiens) (UniProt O75608)
# Test: LYPLA1 enzyme kinetics with inhibitors – biochemical, substrate-based fluorescence, Ki, Km, late-stage follow-up (AID 651998)
# Settings: recombinant LYPLA1, resorufin acetate hydrolysis fluorescence, without test compound, enzyme Km for substrate
# Chain of Acyl-protein thioesterase 1 (Homo sapiens) (O75608 whole entry, looked up): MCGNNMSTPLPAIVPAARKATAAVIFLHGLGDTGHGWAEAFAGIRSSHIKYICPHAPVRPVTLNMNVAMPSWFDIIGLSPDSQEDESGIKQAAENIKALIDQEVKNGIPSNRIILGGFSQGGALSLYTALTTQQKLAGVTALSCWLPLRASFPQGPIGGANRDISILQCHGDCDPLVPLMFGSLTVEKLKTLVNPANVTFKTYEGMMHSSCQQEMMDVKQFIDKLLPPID
smiles,measurement,value
O=C(CN1CCN(C(=O)c2ccco2)CC1)Nc1cc(C(F)(F)F)ccc1Cl,Km,28.3 µM
